Results reported in PubChem BioAssay AID2551 (National Center for Advancing Translational Sciences (NCATS), 2010).
In all, about 310,000 compounds went through this assay and about 17,000 (5.5%) were called active. About 11% were inconclusive and are not listed. Many of the other results were omitted from the sample, so actives are more common in it than they were. Unmarked numbers belong to inactive results. Calls come from the whole dose curve; as a rule, active = well fitted inhibition curve with a large enough effect; inconclusive = small, poorly fitted or top-dose-only effect, or effect the other way; inactive = no such curve, though single readings can be large or run the other way. Where a SMILES comes first, the peptide text is derived from it. [ ]: non-standard residue; d: D form. The star is where a group is joined. ξ: configuration not given here. Cbz = O=C(OCc1ccccc1)*; ξL = CC(C)CC(N)C(=O)O; ξP = O=C(O)C1CCCN1

These molecules were tested against Nuclear receptor ROR-gamma (Mus musculus) (UniProt P51450) (assay: qHTS for inhibitors of ROR gamma transcriptional activity). Details: Drosophila S2 Gal4-RORgamma UAS-luciferase reporter, 20 h; series mostly up to 53.6 µM; activity change, negative = inhibition: at the top concentration.
Outline: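 Luciferase reporter read in Schneider cells carrying Gal4-RORγ (mouse) and UAS-Photinus luciferase; cells given compound 1 h before 700 uM copper sulfate induction, then incubated 20 h at ambient temperature.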
% is set by controls: 0 for no effect and ±100 for the full control effect; potency is the fitted concentration of half-maximal effect.
Note: nearly all actives have a fitted effect of over 60% in size.

Chain of Nuclear receptor ROR-gamma (Mus musculus) (P51450 whole entry, looked up, the tested form may be a part): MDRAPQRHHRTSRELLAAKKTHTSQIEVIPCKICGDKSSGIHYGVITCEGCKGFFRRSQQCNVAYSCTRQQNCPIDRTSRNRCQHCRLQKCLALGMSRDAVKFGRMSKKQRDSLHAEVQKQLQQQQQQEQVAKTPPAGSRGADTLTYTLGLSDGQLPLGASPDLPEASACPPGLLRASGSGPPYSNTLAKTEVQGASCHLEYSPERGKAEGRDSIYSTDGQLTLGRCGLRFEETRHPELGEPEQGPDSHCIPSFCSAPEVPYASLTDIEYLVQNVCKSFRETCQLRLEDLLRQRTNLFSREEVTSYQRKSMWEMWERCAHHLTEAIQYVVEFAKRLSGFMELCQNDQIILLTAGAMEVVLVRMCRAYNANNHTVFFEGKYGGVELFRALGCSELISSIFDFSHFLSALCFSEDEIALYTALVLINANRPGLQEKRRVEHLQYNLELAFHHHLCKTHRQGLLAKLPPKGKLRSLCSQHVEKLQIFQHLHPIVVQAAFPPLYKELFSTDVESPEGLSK

Row | Structure (SMILES) | activity change, negative = inhibition | Potency
1 | O=C(NCc1cc(F)cc(C(F)(F)F)c1)C1CCC(=O)N(C2CCCC2)C1 (stereo unspecified) | 38.2% | 
2 | COC(=O)c1cc(-c2cccs2)nc2ccccc12 | 0.58% | 
3 | CCOc1ccc2[nH]c3nc(SCC(=O)NC4CCCC4)nnc3c2c1 | -11.8% | 
4 | Cc1c2cnn(CC(=O)NCCCN3CC(C)CC(C)C3)c(=O)c2c(C)n1Cc1ccc(Cl)cc1 (stereo unspecified) | -33.5% | 
5 | COc1ccc(C(=O)c2c(C)c(CCC#N)n3ccccc23)c(OC)c1 | 3.97% | 
6 | CCOc1ccc(/C=N/Nc2nncc(-c3ccccc3)n2)cc1OC | 11.4% | 
7 | O=C1/C(=C/c2ccc3c(c2)OCO3)CCC/C1=C\c1ccc2c(c1)OCO2 |  | 11.2 µM (active)
8 | Cc1ccc(NC(=O)CN(C)Cc2ccc(F)cc2)c([N+](=O)[O-])c1 | 22.8% | 
9 | CC(C)(O)C(=O)NN(C(=O)c1ccccc1)c1cccc(Br)c1 | 0.311% | 
10 | O=C1NC(=O)C(c2ccc(Cl)cc2)N1 (stereo unspecified) | 1.34% | 
11 | O=C(Nc1cccc(Cl)c1)Nc1nnc(-c2ccccc2)o1 | -9.93% | 
12 | CC(=C/c1ccccc1)/C=N/NC(=O)c1cc(C)oc1C |  | 7.08 µM (active)
13 | CC1=NN(/C(=N\c2nnc(C)s2)Nc2ccccc2)[C@H](c2ccc(C)cc2)S1 |  | 8.91 µM (active)
14 | O=C(NC1CCCCC1)c1cc([N+](=O)[O-])ccc1N1CCOCC1 | -0.845% | 
15 | CC1=C(C(=O)OC(C)(C)C)C(c2ccc(Br)cc2)NC(=O)N1CCCC(=O)O (stereo unspecified) | -10.5% | 
16 | CN1CCN(c2ccc(NC(=O)c3ccc4c(c3)[nH]c(=O)n4Cc3ccc(F)cc3)cc2)CC1 | 16.3% | 
17 | COC(=O)COc1ccc2c(=O)c(Oc3ccccc3Br)coc2c1 | -14.6% | 
18 | Cc1nc2ccc(S(=O)(=O)N(C)CC(=O)NC(C)c3ccccc3)cc2s1 (stereo unspecified) | 6.35% | 
19 | NC(=O)C1CCN(C(=O)c2ccc3c(=O)n(Cc4cccc(Br)c4)c(=S)[nH]c3c2)CC1 | 5.31% | 
20 | O=C(Cc1nc2ccccc2[nH]c1=O)c1ccc(Cl)cc1 | 32.2% | 
21 | Cc1cccc(NC(=O)/C(=C\c2ccco2)NC(=O)c2ccccc2)c1 | -0.0873% | 
22 | Cc1ccnc2nc(C(=O)Nc3nnc(-c4ccccc4)o3)nn12 |  | 11.2 µM (active)

Row | Structure (SMILES) | activity change, negative = inhibition | Potency
23 | COc1ccc(/C=C/C2=CC(C)(C)NC(=S)N2)c(OC)c1 |  | 1.26 µM (active)
24 | COCCN1C(=O)C(=O)/C(=C(/O)c2ccc(S(=O)(=O)N3CCCCC3)cc2)C1c1ccc(OC)c(OC)c1 (stereo unspecified) | -11.7% | 
25 | O=S(=O)(ON(c1ccccc1)S(=O)(=O)c1ccccc1)c1ccccc1 | 26.8% | 
26 | CCOc1ccc(Nc2nc(Cc3nnc(SCC(=O)NC4CCCC4)n3C)cs2)cc1 | -27% | 
27 | CC1C(=O)N(Cc2ccccc2)c2ccccc2N1C(=O)c1ccccc1 (stereo unspecified) | 8.29% | 
28 | CCOc1ccc(C(C(=O)NCCOC)N(CCOC)C(=O)CCC(=O)Nc2ccccn2)cc1 (stereo unspecified) | -2.5% | 
29 | COc1ccc(C)cc1NC(=O)CNCc1cccs1 | 26.6% | 
30 | Cc1cccc(N(CC(=O)Nc2ccc(-c3nc4ccc(C)cc4s3)cc2)S(C)(=O)=O)c1 | 12.6% | 
31 | CCC(=O)/C(=C(/O)c1ccccc1)c1nc2ccccc2[nH]1 |  | 6.31 µM (active)
32 | CC(=O)Nc1ccc(NC(=O)CN2CCCC(C)C2)c(Cl)c1 (stereo unspecified) | 27.2% | 
33 | CC(C)CC(NC(=O)C1CCCN1C(=O)[C@@H](C)NC(=O)OCc1ccccc1)C(=O)NCC(N)=O (stereo partly specified) (Cbz-[dA][ξP][ξL]G-NH2) | -8.88% | 
34 | O=C(Nc1cccc2cccnc12)c1cccc(Cl)c1 | 0.831% | 
35 | CCn1c(=S)[nH]c2sc3c(c2c1=O)CCCCC3 |  | 0.447 µM (active)
36 | CCc1nnc(NS(=O)(=O)c2ccc(NC(=S)NC(=O)/C=C/c3cccs3)cc2)s1 | 15.5% | 
37 | CC(C)[C@H](NC(=O)OCc1ccccc1)C(=O)OCc1ccccc1 | -28.3% | 
38 | COc1ccccc1Cn1c(CO)nc2ccccc21 | -33.8% | 
39 | O=C1CCC(C(=O)Nc2ccc(OC(F)F)cc2)N1 (stereo unspecified) | 5.33% | 
40 | CCCCc1ccc(NC(=O)NCc2cccnc2)cc1 | 26.2% | 
41 | Nc1nnnn1CC(=O)N/N=C/c1ccc(-c2cccc(Cl)c2)o1 | -17.9% | 
42 | COc1cc2ccccc2cc1C(=O)N(CCN(C)C)c1nc2c(F)cccc2s1 | -22.6% | 
43 | O=C(Nc1cccc2cccnc12)c1cccc(N2C(=O)CCC2=O)c1 | 22.7% | 
44 | O=C(Nc1cnccn1)c1cccnc1 | 13.5% | 

Row | Structure (SMILES) | activity change, negative = inhibition | Potency
45 | CC(=O)NC(=O)c1ccccc1O | -0.919% | 
46 | Cc1cccc(C(=O)Nc2ccc(CC(=O)O)cc2)c1 |  | 7.94 µM (active)
47 | COc1ccc(S(=O)(=O)n2cnc3ccccc32)c(C)c1 | 40% | 
48 | O=C(N/N=C/c1ccc([N+](=O)[O-])o1)c1cn(-c2ccccc2)nc1-c1ccc(F)cc1 | -38.7% | 
49 | COc1ccc2[nH]c3c(C)c4cc[n+](C)cc4c(C)c3c2c1 | -25% | 
50 | COCCNC(=S)N(Cc1cccnc1)Cc1ccc(OC)c(OC)c1 | -17.6% | 
51 | O=C(O)c1ccccc1C(=O)Nc1nc(-c2ccccc2)cs1 | 20.5% | 
52 | COc1ccc(CN2CCN(C(=O)CCC(=O)Nc3nnc(C(C)C)s3)CC2)cc1F | 21.6% | 
53 | CCOC(=O)c1c(NC(=S)Nc2ccccc2C)sc2c1CCC2 |  | 3.55 µM (active)
54 | COc1cc(CN2CCCC(C(=O)c3ccc(SC)cc3)C2)cc(Cl)c1O (stereo unspecified) | -3.37% [at 1.91 µM] | 
55 | CCCCN1C(=O)C(C)=C(C)C1OCCc1ccc(OC)c(OC)c1 (stereo unspecified) | 31.1% | 
56 | CC1CC(C)CN(CCCNC(=O)Cn2ncc3c([nH]c4ccccc43)c2=O)C1 (stereo unspecified) | -11.2% | 
57 | CC(=O)c1ccc(Oc2cc(C)nc(-n3nc(C)cc3C)n2)cc1 |  | 14.1 µM (active)
58 | O=C(CN(C(=O)c1nsc(Cl)c1Cl)c1cccc(F)c1)NC1CCCC1 | -2.43% | 
59 | CCOC(=O)N1CCN(C(=S)Nc2ccc(C)cc2C)CC1 | -1.33% | 
60 | CCC(C)C(=O)Nc1ccccc1N1CCN(c2ccc(F)cc2)CC1 (stereo unspecified) | -20.4% [at 1.91 µM] | 
61 | CCN(CCn1cccn1)Cc1cn[nH]c1-c1ccc(OC)cc1F | 1.4% | 
62 | CN(C)c1nc(NN)nc(Nc2ccc(F)cc2)n1 |  | 7.94 µM (active)
63 | Cc1ccc(C)c(-n2ccnc2SCC(N)=O)c1 | 10.4% | 
64 | CCOC(=O)N1CCN(Cc2nc(N)nc(Nc3ccc(C)cc3)n2)CC1 | -14.9% | 
65 | Cc1oc2c(c1C(=O)N1CCOCC1)C(=O)c1ccccc1C2=O |  | 3.98 µM (active)
66 | Cc1cc(OCC(=O)Nc2c(C)n(C)n(-c3ccccc3)c2=O)ccc1[N+](=O)[O-] | 16.1% | 
